From PubChem BioAssay AID720707 (National Center for Advancing Translational Sciences (NCATS), 2013)
The whole screen tested about 360,000 compounds, of which about 270 (0.075%) were called active. Calls come from the whole dose curve; as a rule, active = well fitted activation curve with a large enough effect; inconclusive = small, poorly fitted or top-dose-only effect; inactive = no such curve, though single readings can be large or run the other way. The entries come from a sample that favours actives as a whole.

The compounds below were run against Rap guanine nucleotide exchange factor 3 (Homo sapiens) (UniProt O95398) (assay: qHTS for Agonist of cAMP-regulated guanine nucleotide exchange factor 3 (EPAC1): primary screen). Settings: biochemical assay; series mostly up to 154 µM; activation: at the top concentration.
Source text: In multi-cellular eukaryotic organisms, the effects of cAMP are transduced by two ubiquitously-expressed intracellular cAMP receptors, the classic protein kinase A/cAMP-dependent protein kinase (PKA/cAPK) and the more recently discovered exchange protein directly activated by cAMP/cAMP-regulated guanine nucleotide exchange factor (EPAC/cAMP-GEF). Both PKA and EPAC are ubiquitously expressed in all tissues, and an increase in intracellular cAMP levels will lead to the activation of both PKA and EPAC. Therefore, careful dissections of the individual role and relative contribution of EPAC and PKA within the overall cAMP signaling in various model systems are critical for further elucidating the mechanism of cAMP signaling. To date no EPAC-specific antagonists and agonist, as well as isoform-specific agonists have been reported, and developing EPAC-specific pharmacological probes to determine the physiological functions that EPAC play in the overall cAMP-mediated signaling remains a major challenge within the research field. Furthermore, identified regulators of EPAC may lead to new mechanism-based therapeutic strategies specifically targeting the EPAC / cAMP-signaling components as EPAC has been implicated to play important roles in major human pathological conditions such as diabetes, heart disease, and cancer.
This qHTS will be used to screen the Molecular Libraries Small Molecule Repository (MLSMR) as a concentration-titration series using the NCGC unique quantitative screening (qHTS) platform to find activators for EPAC1. In addition, this assay will also be used as a counterscreen for the EPAC2 qHTS. This fluorescent based assay is developed and validated for EPAC1 that measures exchange using EPAC effector Rap1 complex with BODIPY-GDP, a GDP analog with a tethered fluorophores. Activators are identified by monitoring the change in fluorescence signal as the exchanged free BODIPY-GDP has a reduced fluorescence compared to Rap1-bound BODIPY-GDP. Increase in signal (activation) is the desired outcome for the EPAC1 agonist while no activity in this assay is desired for the EPAC2 agonist counterscreen.
[1] de Rooij, J., Zwartkruis, F. J., Verheijen, M. H., Cool, R. H., Nijman, S. M., Wittinghofer, A., and Bos, J.L. (1998) Nature 396, 474-477
NIH Chemical Genomics Center [NCGC]
NIH Molecular Libraries Probe Centers Network [MLPCN]
Assay Submitter (PI): Xiaodong Cheng, The University of Texas Medical Branch
Briefly, three uL of reagents (100 nM EPAC1, 250 nM RAP1B-BODIPY-GDP, 50 uM GDP) were dispensed into a 1536-well Greiner black solid-bottom medium binding assay plate. Controls and test compounds (23 nL) were transferred to the plate via a Kalypsys pin tool equipped with a 1536-pin array. The plates were centrifuged at 1,000 rpm for 15 seconds followed by 5 minute incubation at room temperature. The assay plates were read at 5 minute intervals for 30 minutes in the ViewLux plate reader using 480nm excitation and 540nm emission filters. The results were normalized to the agonist positive control of 6.5 mM cAMP.
Note: nearly all actives have a fitted effect of over 60% in size.
Potency is the fitted concentration of half-maximal effect.

Sequence of Rap guanine nucleotide exchange factor 3 (Homo sapiens) (O95398 whole entry, looked up): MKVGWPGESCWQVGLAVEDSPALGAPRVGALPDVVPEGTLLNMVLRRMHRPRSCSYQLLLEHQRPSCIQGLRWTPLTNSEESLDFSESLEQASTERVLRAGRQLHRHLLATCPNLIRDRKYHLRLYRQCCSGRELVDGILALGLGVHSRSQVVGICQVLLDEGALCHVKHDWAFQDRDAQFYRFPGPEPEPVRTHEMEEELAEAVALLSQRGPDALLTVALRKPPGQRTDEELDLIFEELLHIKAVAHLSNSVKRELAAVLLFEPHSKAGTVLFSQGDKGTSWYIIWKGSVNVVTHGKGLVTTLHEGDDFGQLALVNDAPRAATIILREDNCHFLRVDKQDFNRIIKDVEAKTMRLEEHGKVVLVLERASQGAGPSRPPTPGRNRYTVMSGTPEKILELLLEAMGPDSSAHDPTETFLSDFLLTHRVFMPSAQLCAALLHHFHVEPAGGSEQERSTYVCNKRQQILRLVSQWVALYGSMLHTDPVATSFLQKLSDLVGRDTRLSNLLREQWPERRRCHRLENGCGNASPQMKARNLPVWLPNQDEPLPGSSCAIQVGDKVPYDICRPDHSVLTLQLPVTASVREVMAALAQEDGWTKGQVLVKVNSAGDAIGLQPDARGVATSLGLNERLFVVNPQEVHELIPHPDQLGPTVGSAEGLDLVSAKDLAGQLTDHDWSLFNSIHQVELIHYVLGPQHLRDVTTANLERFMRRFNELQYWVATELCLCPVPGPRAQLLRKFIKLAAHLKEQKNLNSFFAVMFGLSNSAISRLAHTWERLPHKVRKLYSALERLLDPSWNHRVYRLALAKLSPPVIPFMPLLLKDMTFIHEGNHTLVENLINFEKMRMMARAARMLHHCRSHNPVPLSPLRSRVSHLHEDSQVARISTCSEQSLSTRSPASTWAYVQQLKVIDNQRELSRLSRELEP

SMILES | activation | Potency
Cc1cccc(-c2nc(CS(=O)CC(=O)NC(C)CCc3ccccc3)c(C)o2)c1 (centres undefined) | 4.27% (inactive) | 
CC(=O)NC(C)(C)C1CC=C(C)/C(=N\O)C1 (centres undefined) | 1.89% (inactive) | 
Cc1ccc(NC(=O)CN(C)C(=O)COC(=O)c2nccnc2N)cc1 | -4.92% (inactive) | 
COc1ccc(N2CCN(C(CNS(=O)(=O)c3ccc(C)cc3)c3ccccc3)CC2)cc1 (centres undefined) | 8.4% (inactive) | 
COCC(C)n1c(C)cc(C(=O)CSc2cc(C)c3ccccc3n2)c1C (centres undefined) | 15.4% (inactive) | 
O=C(O)c1cccnc1NC1CCCC1 | 8.94% (inactive) | 
CCCCC(=O)N(c1ccc(OC)cc1)C1C=CS(=O)(=O)C1 (centres undefined) | 4.76% (inactive) | 
CN1CCN(Cc2nc3c(c(=O)n(C)c(=O)n3C)n2Cc2cccc3ccccc23)CC1 | -10.8% (inactive) | 
CCCC(=O)OCC(=O)Nc1cc(Cl)ccc1[N+](=O)[O-] | 2.31% (inactive) | 
Cc1cc(NC(=O)CN2C(=O)NC(C)(CCc3ccccc3)C2=O)no1 (centres undefined) | 3.5% (inactive) | 
CCOc1cc(/C=C2/N=C(c3ccc(C(C)(C)C)cc3)OC2=O)cc(Cl)c1OS(C)(=O)=O | 4.21% (inactive) | 
COCCN1C(=O)c2oc3c(C)cc(C)cc3c(=O)c2C1c1cccc(O)c1 (centres undefined) | 20.3% (inactive) | 
COC(=O)CN(c1cccc(C(C)=O)c1)S(C)(=O)=O | 2.68% (inactive) | 
CCOc1ccc(NC(=O)C2CCN(C(=O)N3CCOc4ccccc43)CC2)cc1 | -0.584% (inactive) | 
Cc1cc(C)cc(NC(=O)C(c2ccccc2)N2CCN(CC(=O)N3CCCC3)CC2)c1 (centres undefined) | 4.7% (inactive) | 
Cc1ccsc1CNn1cnnc1SCc1ccccc1F | 10.8% (inactive) | 
Cn1c(NC(=O)c2ccco2)c(-c2ccccc2Cl)c(=O)c2ccccc21 | -0.86% (inactive) | 
O=C(NCc1ccco1)c1ccc(CS(=O)(=O)Cc2ccc(F)cc2)o1 | 3.97% (inactive) | 
CO/N=C/c1cn(-c2ccc(Cl)cc2)nn1 | 6.91% (inactive) | 
O=C(CSc1nnc(-c2ccncc2)o1)NCc1ccc(Cl)cc1 | 13.5% (inactive) | 
NC(=O)C1=C[C@H](c2csc3ccccc23)C[C@H](OCc2ccc(CO)cc2)O1 | 3.72% (inactive) | 
COc1ccc(OC)c(NC(=O)c2cc(-c3cc(F)ccc3OCC3CCCO3)n[nH]2)c1 (centres undefined) | -2.63% (inactive) | 
Cc1ccc(CN2CCN(c3ccccc3Cl)CC2)o1 | 3.65% (inactive) | 
CN(C)c1ccc(C2Nc3ccccc3C(=O)N2NS(=O)(=O)c2ccccc2)cc1 (centres undefined) | 12.9% (inactive) | 
O=S(=O)(c1cccc(-c2nnc(SC(F)F)n2-c2ccccc2)c1)N1CCCCC1 | -1.95% (inactive) | 
Cc1ccc(C)c(S(=O)(=O)N2CCCOC2CNC(=O)C(=O)NC2CCCCC2)c1 (centres undefined) | -11% (inactive) | 
O=C(NC(C(=O)NCCN1CCOCC1)C12CC3CC(CC(C3)C1)C2)C1CCCCC1 (centres undefined) | -4.95% (inactive) | 

SMILES | activation | Potency
Cc1ccc(NS(=O)(=O)c2cn(C)c(=O)n(C)c2=O)c(C)c1 | -4.61% (inactive) | 
Nc1ccc2nc3c(=O)[nH]c(=S)[nH]c3nc2c1 |  | 89.1 µM (active)
CC(=O)Nc1ccc(S(=O)(=O)NNC(=O)CCc2ccccc2)cc1 | -0.565% (inactive) | 
Cc1ccccc1NC(=O)C1CCCN(C(=O)NCc2ccccc2)C1 (centres undefined) | -0.75% (inactive) | 
CC(C)Cc1ccc(S(=O)(=O)N2CCN(C(=O)c3ccco3)CC2)cc1 | -8.05% (inactive) | 
C[C@H]1CN([C@@H](C)CO)C(=O)CCCn2cc(nn2)CO[C@@H]1CN(C)S(=O)(=O)c1cccc(C#N)c1 | 1.15% (inactive) | 
Cc1ccc(C(C)C)c(OCc2nnc(SCC(=O)Nc3nccs3)n2C)c1 | -4.53% (inactive) | 
Cc1ccc(C(=O)OCC(=O)NCc2cc(C)c(O)c(C)c2)cc1S(=O)(=O)N1CCCCC1 | 9.64% (inactive) | 
Cc1cc(NS(=O)(=O)c2ccc(NC(=O)C(C)Oc3cccc(C)c3C)cc2)nc(C)n1 (centres undefined) | 2.53% (inactive) | 
CC(Cc1cccs1)NC(=O)c1cccc(Cl)c1 (centres undefined) | 5.93% (inactive) | 
Cn1cnc([N+](=O)[O-])c1Nc1ccccc1O | -3.09% (inactive) | 
CCCc1ccc(OCC(O)CN2CCN(CCO)CC2)cc1 (centres undefined) | 11% (inactive) | 
Cc1cc(NC(=O)/C=C/C(=O)N(c2ccccc2C)C(C(=O)NC2CCCC2)c2ccc(F)cc2)no1 (centres undefined) | 15.6% (inactive) | 
COCC1CCCCN1C(=O)c1cc(COc2ccc(C)c(C)c2)on1 (centres undefined) | -12.2% (inactive) | 
COC(=O)C(C(=O)Nc1cccc(C)n1)C1CCCCCC1 (centres undefined) | 2.99% (inactive) | 
O=C(C[C@H]1CC[C@H]2[C@@H](COC[C@H](O)CN2C(=O)c2ccccn2)O1)N1CCN(c2ccccc2)CC1 | -8.67% (inactive) | 
CC[C@H](C)C(=O)N[C@H]1CCCN1C(=O)/C=C/c1ccccc1 | 4.71% (inactive) | 
Cc1nn2c(NCCN(C)C)c3c(nc2c1-c1ccccc1)CCC3 | 1.01% (inactive) | 
CC(C)N1CCC(=NNc2ccc([N+](=O)[O-])cc2S(=O)(=O)N2CCOCC2)CC1 | 4.79% (inactive) | 
COc1cc(C(=O)NCC(c2ccco2)N2CCCC2)ccc1OCc1ccccc1 (centres undefined) | 5.29% (inactive) | 
O=C(NCCC1CCCCN1S(=O)(=O)c1ccccc1)C(=O)NCC1CCCO1 (centres undefined) | -5.17% (inactive) | 
CC(=O)c1c(C)[nH]c(C(=O)OCC(=O)Nc2sc3c(c2C#N)CCCC3)c1C | 9.31% (inactive) | 
CC(NC(=O)CCC(=O)N1CCN(S(=O)(=O)c2ccc(Cl)cc2)CC1)c1ccccc1 (centres undefined) | 4.86% (inactive) | 
CCOC(=O)N1CCC(N(CCOC)C(=O)Nc2ccc(C)c(C)c2)CC1 | 7.87% (inactive) | 
O=C(O)CSCNC(=O)CC12CC3CC(CC(C3)C1)C2 | 2.38% (inactive) | 
CCOC(=O)C1CCN(C(=O)CSc2cc(=O)n(C)c3ccccc23)CC1 | 0% (inactive) | 
COCCCNc1nc2ccccc2nc1NS(=O)(=O)c1ccc(F)cc1 | -1.08% (inactive) | 
